# Screens from PubChem.
# Cycloheximide cs = counter-screen hit for Shiga toxin inhibitors, cycloheximide. max response, %. actives 12% (n = 300,000). cell reporter, cycloheximide protein synthesis inhibition counterscreen. AID 2314; in the data active = max response mostly above about 13%, no sharp cut-off; inactive = mostly below about 14%; note: read at 38.3 µM for the half of the compounds with a filed dose; 0% is about no effect
# Pf growth 48h = P. falciparum growth inhibition at 48 hours (one generation); AID 504832; P. falciparum luciferase growth in erythrocytes, 48 h; actives 5.9% (n = 310,000); Potency, µM (top dose mostly 28.7 µM), for the others: top-dose activity change, negative = inhibition, usual class: inhibitors; note: potency is the fitted concentration of half-maximal effect; % is set by controls: 0 for no effect and ±100 for the full control effect
#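 Growth was read as firefly luciferase luminescence after a 48 h, 37 C, 5% CO2 exposure of compounds to reporter-bearing P. falciparum cultures (0.1% parasitemia, 2% hematocrit final) in Albumax-supplemented RPMI 1640.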
# Pf growth 96h = inhibits malaria parasite growth, 96 h | actives 6.9% (n = 320,000) | Potency, µM (titrated, usually from 28.7 µM), without a hit: at the highest dose activity change, negative = inhibition, usual class: inhibitors | P. falciparum luciferase reporter growth, 96 h; note: potency is the fitted concentration of half-maximal effect; % is set by controls: 0 for no effect and ±100 for the full control effect
#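 Readout is luminescence from an integrated firefly luciferase in P. falciparum. Red cells, 2% hematocrit and 0.05% parasitemia final, were cultured with compound through two parasite generations (96 hours) at 37 C, 5% CO2.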
# HCMV antiviral = human cytomegalovirus inhibition; AID 1259415; HFF cells, HCMV-luciferase reporter, 72 h; active compounds read low; activity change, negative = inhibition, % at 57.5 µM; actives 4.5% (n = 410,000); in the data active = activity change below about -60%; inconclusive = no clear call, values can overlap the other calls; inactive = above about -39%; note: % is set by controls: 0 for no effect and ±100 for the full control effect
#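 Cell-based, HFFs, 1000 cells/well, 16 h 37C; cpds in DMSO + HCMV-luc, MOI 1 PFU/cell; 72 h 37C; OneGlo luminescence after 5 min RT; norm. to buffer vs Salinomycin 10uM.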
# Shiga toxin inh = blocks Shiga toxin action in Vero cells | Vero cells, Shiga toxin protein synthesis inhibition reporter | actives 9.2% (n = 290,000) | inhibition, % at 38.7 µM; in the data active = inhibition mostly above about 28%, no sharp cut-off; inactive = mostly below about 43%; note: 0% is about no effect
# Numbers without * were called inactive; i = inactive; ? = inconclusive; nt = no result given; ! = not active in a repeat. Only some compounds are listed: those with a hit (about 20% of all), similar ones and a draw of the others. Unless noted, calls come from the whole dose curve; as a rule, active = well fitted inhibition curve with a large enough effect; inconclusive = small, poorly fitted or top-dose-only effect, or another doubt; inactive = no such curve, though single readings can be large or run the other way.
SMILES,Cycloheximide cs,Pf growth 48h,Pf growth 96h,HCMV antiviral,Shiga toxin inh
CCn1c(SCc2nc3ccccc3c(=O)[nH]2)nnc1C(C)NC(=O)c1ccccc1F (centres undefined),-1,2%,12%,-28,-7
CCCc1cc2c(OC(=O)CC)c(-c3ccc(C(=O)OCC)o3)c(=O)oc2cc1OC,-4,-13%,-9%,-11,17
CCCOc1cccc(C2C(C(=O)c3ccc(C)o3)=C(O)C(=O)N2c2nc(C)c(C(C)=O)s2)c1 (centres undefined),1,-18%,?,60,-8
Cc1ccc(-n2c(C)cc(/C=N/Nc3ccc([N+](=O)[O-])cn3)c2C)cc1,39*,4%,13%,-33,59*
CCOc1cc(C(=O)CCC(=O)OCC(=O)N2c3ccccc3NC(=O)C2(C)C)ccc1O,10,-2%,nt,23,-20
COC(=O)c1c(NC(=O)c2nc(SCc3ccc(F)cc3)ncc2Cl)sc2c1CCCC2,nt,nt,nt,8,nt
C[C@H]1[C@@H](NC(=O)Nc2ccc(Cl)cc2)CC[C@@]23CCCN2C(=O)CCC[C@@H]13,nt,nt,nt,-9,nt
FC(F)(F)c1nc(SCc2ccc(Cl)cc2Cl)n[nH]1,20*,22%,-1%,18,28
CC(C)c1ccc(/C=N/NC(=O)c2nnn(-c3nonc3N)c2CSC2=NCCS2)cc1,-3,?,?,-21,10
CCCCOC(=O)C1=C(C)NC(=O)NC1c1ccccc1 (centres undefined),-4,6%,8.3µM*,2,-6
CCc1ccccc1NC(=S)NC1CC2CCC(C1)N2Cc1ccc(F)cc1 (centres undefined),-2,7.4µM*,-8%,-28,-27
Cn1nc(C(F)(F)F)c(-c2ccc(Br)cc2)c1NC(=O)c1cccnc1,-2,?,?,-14,-7
Cc1ccc(C2CC(=O)Oc3cc(C)c(Cl)cc32)cc1 (centres undefined),-2,nt,nt,nt,i
COc1cc(C(=O)NC(=S)NCc2ccncc2)cc(OC)c1OC,nt,nt,nt,-10,nt
CC(=O)c1c(C)[nH]c(C(=O)Nc2cccc(S(=O)(=O)N3CCCCC3)c2)c1C,nt,9.3µM*,9.3µM*,-1,nt
COc1cc2c(cc1OC)C1O[C@](CCCCN3C(=O)c4ccccc4C3=O)(C2)OC2=C1C(=O)CC(C)(C)C2,-2,0.24µM*,?,nt,i
CCCOc1ccc([C@@H]2C3CN(C(=O)OCC)CC=C3C(C#N)=C(N)C2(C#N)C#N)cc1OC (some centres undefined),3,5.9µM*,nt,-21,-2
C=CC#CC[N+]1(CC#Cc2ccccc2)CCOCC1,3,5.9µM*,4.1µM*,?,10
Cc1ccc(-n2c(C)cc(/C=C(\C#N)C(=O)Nc3ccc(C)c(C)c3)c2C)cc1,nt,nt,nt,1,nt
CS(=O)(=O)c1ccc(-c2nnc(NC(=O)c3cccc(N4C(=O)CCC4=O)c3)o2)cc1,nt,8%,2%,-10,nt
CCS(=O)(=O)c1ncc(Cl)c(C(=O)Nc2ccc(S(=O)(=O)N3CCCC(C)C3)cc2)n1 (centres undefined),-3,11%,18%,-101*,-5
CC(CSC(=O)c1ccccc1)C(=O)N1C[C@@H](Sc2ccccc2)C[C@H]1C(=O)O (some centres undefined),nt,-2%,0%,nt,nt
COc1ccc(C(C(=O)NC2CCCCC2)N(C(=O)c2snc(C(N)=O)c2N)c2ccc(OC)cc2OC)cc1 (centres undefined),-4,?,27%,?,-4
CC(=O)N(c1ccccc1C)C1CCCC1,-4,8%,-23%,-27,14
Cc1ccc(NC(=O)Nc2nc(-c3ccc(C)s3)cs2)cc1,23,-11%,15µM*,-22,-4
SMILES,Cycloheximide cs,Pf growth 48h,Pf growth 96h,HCMV antiviral,Shiga toxin inh
CCOC(=O)c1sc2nc(NC(=O)C(C)(C)C)sc2c1C,36*,nt,-91%,144,105*
CCOC(=O)Nc1ccc2c(c1)N(C(=O)CN1CCN(C)CC1)c1ccccc1S2,-1,9.3µM*,124%,4,-4
O=C(COC(=O)/C=C/c1ccc(OC(F)F)cc1)Nc1ccc2[nH]c(=O)[nH]c2c1,nt,nt,nt,8,nt
CN1C(=O)C2(Nc3ccccc3-c3nc4ccccc4n32)c2ccccc21 (centres undefined),7,8.3µM*,-8%,-20,6
O=C(NNC(=S)Nc1ccccc1Cl)c1ccccc1Cl,-2,-3%,?,156,-8
CCc1ccc(NC(=S)NCc2ccccc2)cc1,34*,10%,?,29,142*
CSc1sc(C(=O)N2CCCCC2)c(-c2cccs2)c1C#N,0,-2%,3%,-19,3
CC(=O)c1ccc(NC(=S)N2CCCC(CO)C2)cc1 (centres undefined),38*,17%,63%,51,51*
O=S(=O)(Cc1nc2ccccc2s1)c1ccccc1,27*,157%,19%,18,52*
Fc1ccc(CN2CCCN(Cc3nc(-c4ccc5c(c4)OCO5)no3)CC2)cc1,15*,-13%,10%,-17,12
